Values without a mark were called inactive. Records with an inconclusive call do not appear. Calls of active or inactive are those of the source. Calls come from the whole dose curve; as a rule, active = well fitted curve in the direction sought with a large enough effect; inconclusive = small, poorly fitted or top-dose-only effect, or another doubt; inactive = no such curve, though single readings can be large; an effect the other way counts as inactive or inconclusive.

The source of these data is PubChem BioAssay (NCATS).

Assay [1] can be described thus: qHTS for Activators of Parkin Expression: LOPAC Validation Assay (NLuc Reporter) (AID 720572; note: potency is the fitted concentration of half-maximal effect). Summed up: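 Parkin promoter-driven FLuc/NLuc neuronal reporter cells; 24 h plating, 7-pt dose response, 24 h at 37 C/5% CO2; FLuc then NanoLuc reagent, 10 min each, luminescence; DMSO/positive control normalized.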
In general terms: In qHTS, concentration-response curves come from the screen itself.

Assay [2] in a line: qHTS assay for measurement of the activity of small molecule inhibitors on Zika virus induced Caspase-3 activity in human iPSC derived neural progenitor cells (hNPCs) (AID 1224857). Note: % of control where 0% means no effect; nearly all actives have a fitted effect of over 65% in size. In a few lines:
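Pretreat hNPCs with compound 1 h; infect ZIKV 2 FFU/cell; 6 h 37 C, 5% CO2; Caspase-Glo 3/7, 30 min RT; luminescence; normalize to no-virus and virus-only wells.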

A short description of assay [3]: qHTS assay for measurement of the activity of small molecule inhibitors on Zika virus induced Caspase-3 activity in human astrocytoma cells (AID 1224859).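 Note: plate controls were ZIKV-infected untreated cells for no effect and uninfected cells for full effect.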 In a few lines:
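Human SNB-19 astrocytoma cells in RPMI 1640 with 10% FBS receive compound one hour ahead of Zika virus at 2 FFU/cell. After 6 h infection, caspase-3/7 activity is detected by Caspase-Glo luminescence.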

A short description of assay [4]: qHTS for Activators of Parkin Expression: LOPAC Validation Assay (FLuc Reporter) (AID 720573;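 note: 0% = DMSO and 100% = positive control compounds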). In a few lines: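 Neuronal cell line stably carrying FLuc/NLuc coincidence reporter under Parkin promoter; cells plated 24 h, then compounds added in 7-point dose response for 24 h at 37 C. FLuc luminescence read; normalized to DMSO and positive control (100%).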
Assay [5] addresses T1, Hexokinase-4 (Homo sapiens) + Glucokinase regulatory protein (Homo sapiens) (UniProt P35557+Q14397). Kind of assay: qHTS assay for inhibitors of recombinant human GCK-GKRP interaction: Diaphorase-coupled assay (AID 743205). Summed up:
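GST-GCK (10 nM) with FLAG-GKRP (10 nM), 5 mM glucose and 0.4 mM ATP in pH 7.6 Hepes; compounds preincubated 20 min with substrate. G6PDH/diaphorase coupling converts resazurin to resorufin, read kinetically (ex 525/em 590 nm) for 30 min.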

The target of assay [6] is T1, Hexokinase-4 (Homo sapiens) + Glucokinase regulatory protein (Homo sapiens). Briefly: qHTS assay for inhibitors of recombinant human GCK-GKRP interaction: ADP-Glo assay (AID 743206).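 Note: plate controls were DMSO plus enzyme for no effect and no enzyme for full effect.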 Summed up: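 GST-GCK and FLAG-GKRP (15 nM each in the dispensed mix, with 2 uM S6P) react with 0.4 mM ATP and 5 mM glucose (final) in Hepes pH 7.6 for 60 min at room temperature. ADP is measured by ADP-Glo luminescence.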

Assay [7] has the same target. Briefly: qHTS assay for inhibitors of recombinant human GCK-GKRP interaction: HTRF assay (AID 743207).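 Note: 0% = DMSO with GCK present and -100% = DMSO wells lacking GCK.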 Summed up: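 GST-GCK and FLAG-GKRP (5 nM each) were combined with 2 uM S6P in pH 7.1 Hepes/MgCl2/KCl/DTT buffer, then compound and anti-FLAG XL665/anti-GST K antibodies were added. After 60 min at room temperature, HTRF 665/615 nm emission was read.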
Assay [8] is described as follows: qHTS Assay for Identifying Gametocytocidal Compounds (AID 743244).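 Note: % is set by controls: 0 for no effect and ±100 for the full control effect; actives lower the fluorescent signal which means gametocytes are killed.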 To be noted: P. falciparum 3D7 stage III-V gametocytes, alamarBlue, 72 h; max response: stronger effect = lower value. Summed up:
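Compounds are pinned into medium, gametocytes (stage III–V, 3D7, 20,000 cells/well) added, and plates held 72 h at 37 °C in 5% CO2. AlamarBlue follows for 24 h before fluorescence reading.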

T1 sequence (P35557 whole entry, looked up): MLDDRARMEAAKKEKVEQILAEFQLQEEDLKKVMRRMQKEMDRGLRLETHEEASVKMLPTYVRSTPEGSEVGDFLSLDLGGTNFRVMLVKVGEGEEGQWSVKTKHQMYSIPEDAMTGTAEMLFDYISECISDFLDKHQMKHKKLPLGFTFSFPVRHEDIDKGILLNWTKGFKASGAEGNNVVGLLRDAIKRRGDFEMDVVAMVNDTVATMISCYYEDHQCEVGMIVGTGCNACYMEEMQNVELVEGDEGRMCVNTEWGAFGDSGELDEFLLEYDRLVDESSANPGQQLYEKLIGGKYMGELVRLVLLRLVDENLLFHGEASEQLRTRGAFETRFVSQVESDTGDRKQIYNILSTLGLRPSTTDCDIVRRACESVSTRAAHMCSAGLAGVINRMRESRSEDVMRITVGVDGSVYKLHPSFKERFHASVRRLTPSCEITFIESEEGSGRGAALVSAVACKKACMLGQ
T1 sequence (Q14397 whole entry, looked up): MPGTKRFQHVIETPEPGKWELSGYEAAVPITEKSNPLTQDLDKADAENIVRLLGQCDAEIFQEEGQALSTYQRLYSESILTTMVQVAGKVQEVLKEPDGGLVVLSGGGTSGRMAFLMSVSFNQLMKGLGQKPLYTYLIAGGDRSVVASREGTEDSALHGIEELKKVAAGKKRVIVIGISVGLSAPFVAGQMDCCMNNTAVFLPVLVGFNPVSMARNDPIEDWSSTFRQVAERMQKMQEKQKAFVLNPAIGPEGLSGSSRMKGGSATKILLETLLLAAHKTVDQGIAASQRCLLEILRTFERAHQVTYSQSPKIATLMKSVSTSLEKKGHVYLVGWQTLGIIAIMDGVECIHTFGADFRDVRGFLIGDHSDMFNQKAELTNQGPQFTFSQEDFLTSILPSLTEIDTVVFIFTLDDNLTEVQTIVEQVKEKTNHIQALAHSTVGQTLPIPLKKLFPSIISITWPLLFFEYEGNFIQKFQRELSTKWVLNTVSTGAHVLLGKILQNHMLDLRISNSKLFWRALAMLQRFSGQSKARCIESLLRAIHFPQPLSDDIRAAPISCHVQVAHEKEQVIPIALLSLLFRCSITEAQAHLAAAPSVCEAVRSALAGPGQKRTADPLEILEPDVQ

Consider `CC(C)NC[C@H](O)COc1cccc2[nH]ccc12`, for which the Potency entry in assay [1], in assay [2] and in assay [3] was “inactive” each time.
As to `Oc1c(Br)cc(Br)c2cccnc12`, the Potency result in assay [2] is “inactive”.
The same measure, in the same setting: the value for `CNC(=O)c1c(I)c(NC(=O)CCCCC(=O)Nc2c(I)c(C(=O)O)c(I)c(C(=O)NC)c2I)c(I)c(C(=O)O)c1I` was “inactive”.
In the case of `COc1ccc(-c2cc(=O)c3c(O)c(OC)c(OC)cc3o2)cc1O`, the Potency result in assay [2] is “inactive”.
Still for that read-out and setting: the entry for `Nc1nc(Cl)nc2c1ncn2[C@@H]1O[C@H](CO)C(O)[C@H]1O` (stereo not given in full) is “inactive”.
`C=C[C@H]1CN2CC[C@@H]1C[C@@H]2[C@@H](O)c1ccnc2ccc(OC)cc12`: the Potency entry in assay [1], in assay [4], in assay [6], in assay [7], in assay [2] and in assay [3] was “inactive” each time. Besides, in assay [5], the result was inactive.
Take `OC[C@H]1O[C@@H](n2cnc3c(NC4CCCCC4)ncnc32)[C@H](O)[C@@H]1O`: the Potency entry in assay [1], in assay [4], in assay [6], in assay [7], in assay [2] and in assay [3] was “inactive” each time. Further, in assay [5], the outcome was inactive. Further, the max response in assay [8] was 8.7%.
With `NS(=O)(=O)C#Cc1ccccc1`, the Potency entry in assay [1], in assay [4], in assay [6], in assay [2] and in assay [3] was “inactive” in each case. Moreover, the result in assay [5] was inactive.
For the compound `COc1cccc(OC)c1OCCNCC1COc2ccccc2O1` (stereo not given), the Potency result in assay [1], in assay [4], in assay [6], in assay [7], in assay [2] and in assay [3] was “inactive” in each case. In addition, the outcome in assay [5] was inactive. Also, in assay [8], the max response is 16.7%.
With `CN1CCc2ccccc2Cc2[nH]c3ccccc3c2CC1`, the Potency result in assay [1], in assay [4], in assay [6], in assay [7], in assay [2] and in assay [3] was “inactive” throughout. Also, the result in assay [5] was inactive. In addition, in assay [8], the max response was -0.861%.
`CCOC(=O)C1=C(C)NC(C)=C(C(=O)OCC)C1c1c(F)c(F)c(F)c(F)c1F`: in assay [1], the Potency was 4.11 µM (active). Further, the Potency result in assay [4], in assay [6], in assay [7], in assay [2] and in assay [3] was “inactive” throughout. Moreover, the outcome in assay [5] was inactive. For the same compound, the max response in assay [8] is 17%.
For `O=C(O)CC1CCCc2ccccc2C1O` (stereo not given), the Potency result in assay [1], in assay [4], in assay [6], in assay [7], in assay [2] and in assay [3] was “inactive” in each case. Moreover, in assay [5], the outcome was inactive. The max response in assay [8] is 12.4%.
Consider `O=C(c1ccc(Cl)cc1)N1CCN(c2ccc([N+](=O)[O-])c3ncccc23)CC1`, for which the Potency result in assay [1], in assay [4], in assay [6], in assay [7], in assay [2] and in assay [3] was “inactive” throughout. Further, in assay [5], the outcome was inactive.
Take `NC[C@H]1O[C@@H](n2cnc3c(N)ncnc32)[C@H](O)[C@@H]1O`: the Potency entry in assay [1], in assay [4], in assay [6], in assay [7], in assay [2] and in assay [3] was “inactive” in each case. Besides, the result in assay [5] was inactive. Further, in assay [8], the max response is -2.15%.
For `Cc1cc2c(cc1Cl)N(C(=O)Nc1ccc(Oc3cccnc3C)nc1)CC2`, the Potency entry in assay [1], in assay [4], in assay [6], in assay [7], in assay [2] and in assay [3] was “inactive” throughout. In addition, the result in assay [5] was inactive.
`CC(C)(C=O)Cc1cc(C(C)(C)C)c(O)c(C(C)(C)C)c1`: the Potency result in assay [1], in assay [4], in assay [6], in assay [7], in assay [2] and in assay [3] was “inactive” each time. In addition, in assay [5], the outcome was inactive. Also, the max response in assay [8] was 8.22%.
